# Measurements published in PubChem BioAssay (Tox21).
# Where “and” joins values, the source holds several entries; their conditions need not be identical. Equal values may be shown once. Records with an inconclusive call do not appear. A call without a number means that no potency is given here. Some structures have more than one record in an assay (separate samples or runs), and their calls can disagree. Calls of active or inactive are those of the source. Unless noted, calls follow the shape of the dose curve; as a rule, active = well fitted curve in the direction sought with a large enough effect in the repeat runs; inconclusive = weak or mixed curves; inactive = no such curve, though single readings can be large; an effect the other way counts as inactive or inconclusive. Starred links: 1 amine or outer side, 2 acyl side, 3 side chain; linkers in the order of their positions; H or OH if unused. Positions of bridges follow the written chain, without caps; N, C: chain ends. Non-standard residues stand in square brackets, D forms with d. Residues, ends and D or L forms follow the SMILES beside them. Chains are numbered I, II in the order given. Actinocin(9to1) = Cc1c2oc3c(C)ccc(C(=O)[*:1])c3nc-2c(C(=O)[*:2])c(N)c1=O; NMeV = CN[C@H](C(=O)O)C(C)C; Sar = CNCC(=O)O
# Tests used:
# [1] = qHTS assay for small molecule agonists of the p53 signaling pathway (AID 651631; calls by dose curve; also: nearly all actives have a fitted effect of over 15% in size; also: potency is read from the fitted curve at half-maximal effect)
# Procedure, shortened: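 HCT-116 cells carrying a beta-lactamase reporter under p53 response elements were dosed with compound for 16 h at 37 °C. LiveBLAzer B/G FRET substrate was then added for 2 h at room temperature, and fluorescence intensity was read to detect pathway agonism.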
# [2] = qHTS assay for small molecules that induce genotoxicity in human embryonic kidney cells expressing luciferase-tagged ATAD5 (AID 651632); also: nearly all actives have a fitted effect of over 15% in size
# Procedure, shortened: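 Luminescence read-out: after 16 hr compound exposure at 37C, ATAD5-luciferase HEK293T cells received Amplite, 30 min RT, then CCD imaging. A rise in signal marks genotoxic stress.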
# [3] = qHTS assay for small molecule agonists of the p53 signaling pathway - cell viability (AID 651633; calls by dose curve; also: nearly all actives have a fitted effect of over 30% in size; also: potency is read from the fitted curve at half-maximal effect)
# Procedure, shortened: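 p53RE-bla cells, seeded at 4,000 per well and rested 5 h at 37 C/5% CO2, received compounds in DMSO for 16 h at 37 C. CellTiter-Glo was then added, and luminescence was read after 30 min at room temperature to gauge cytotoxicity.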
# [4] = qHTS assay for small molecules that induce genotoxicity in human embryonic kidney cells expressing luciferase-tagged ATAD5 - cell viability (AID 651634; calls by dose curve; also: nearly all actives have a fitted effect of over 25% in size; also: potency is read from the fitted curve at half-maximal effect)
# Procedure, shortened: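 HEK293T ATAD5-luc cells, 2,000/well; compound 15.5 hr, 37C/5% CO2; CellTiter-Fluor 30 min, 37C; fluorescence read.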
# [5] = qHTS assay for small molecule disruptors of the mitochondrial membrane potential - cell viability (AID 720634; calls by dose curve; also: nearly all actives have a fitted effect of over 20% in size; also: potency is read from the fitted curve at half-maximal effect)
# Procedure, shortened: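 Luminescence from CellTiter-Glo (ATP content) gave viability in HepG2 cells, read in the same wells as the MMP dye assay after 1 hr compound exposure at 37 C.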
# [6] = qHTS assay for small molecule disruptors of the mitochondrial membrane potential (AID 720635); also: potency is read from the fitted curve at half-maximal effect
# Procedure, shortened: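 HepG2 cells (2,000/well) attached overnight at 37C, then took compound for 1 hr at 37C, 5% CO2. Mito-MPS dye was added for 30 min; fluorescence was read at 490/535 nm (monomers) and 540/590 nm (aggregates).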
# [7] = qHTS assay to test for compound auto fluorescence at 590 nm (red) in HepG2 cells (AID 720674)
# Procedure, shortened: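 Rose Bengal sodium served as the red fluorophore standard. HepG2 monolayers (overnight attachment, MEM with 10% FBS) were exposed to test compounds for 1 hr at 37 C and read at Ex 540/Em 590 nm.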
# [8] = qHTS assay to test for compound auto fluorescence at 535 nm (green) in HepG2 cells (AID 720675)
# [9] = qHTS assay to test for compound auto fluorescence at 590 nm (red) in HEK293 cells (AID 720679)
# Procedure, shortened: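 Using HEK293 cells at 2,000 per well, the screen added 23 nL of each compound after cell attachment and incubated overnight (37C, 5% CO2). The plate reader then captured red-label fluorescence, Ex/Em 540/590nm.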
# [10] = qHTS assay to test for compound auto fluorescence at 460 nm (blue) in HEK293 cells (AID 720678); also: potency is read from the fitted curve at half-maximal effect
# Procedure, shortened: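 Measured: blue fluorescence (Ex 405/Em 460 nm) of compound-treated HEK293 cells, incubated overnight at 37C with 5% CO2 and scaled to triamterene equivalents.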
# Tags tell the direction and shape of the fitted curve or compound fluorescence and quenching.
Structure (SMILES),Potency [1],Potency [2],Potency [3],Potency [4],Potency [5],Potency [6],outcome [7],Potency [8],outcome [9],Potency [10]
O=C(O)CCc1ccccc1,inactive,inactive,inactive,inactive,inactive,inactive,inactive,inactive,inactive,–
NC(Cc1ccc(Cl)cc1)C(=O)O (stereo not given),inactive,inactive,inactive,inactive,inactive,–,inactive,inactive,inactive,inactive
CCN(CC)c1ccc2c(C)cc(=O)oc2c1,30.9 µM (active) and 27.3 µM (active),inactive,inactive,inactive,–,–,inactive,inactive,inactive,39.8 µM [fluorescent] (active)
CCCCC/C=C/CC1CC(=O)OC1=O (stereo not given),inactive,inactive,inactive,inactive,inactive,–,inactive,inactive,inactive,inactive
C=CS(=O)(=O)O,inactive,inactive,inactive,inactive,inactive,–,inactive,inactive,–,inactive
CC(=O)CC(C)=O,inactive,inactive,inactive,inactive,inactive,–,inactive,inactive,–,inactive
C=C(C)C(=O)O,inactive,inactive,inactive,inactive,inactive,–,inactive,inactive,–,–
CC[C@H]1CN2CCc3cc(OC)c(OC)cc3[C@@H]2C[C@@H]1C[C@H]1NCCc2cc(OC)c(OC)cc21,38.7 nM (active),inactive,inactive,168 nM (active) and 194 nM (active),inactive,–,inactive,inactive,inactive,inactive
CN1C(=O)c2ccc([N+](=O)[O-])cc2C1=O,inactive,inactive,inactive,inactive,inactive,61.1 µM (active),inactive,inactive,inactive,–
CC(=O)N[C@@H](CS)C(=O)O,inactive,inactive,inactive,inactive,inactive,–,inactive,inactive,inactive,inactive
CCCC(=O)c1ccccc1,inactive,inactive,inactive,inactive,inactive,–,inactive,inactive,inactive,inactive
OCCOCCN1CCN(C(c2ccccc2)c2ccc(Cl)cc2)CC1 (stereo not given),inactive,inactive,inactive and 60.3 µM (active),inactive,inactive,–,inactive,inactive,inactive,–
Cc1cc(C2(c3cc(C)c(O)cc3C)OS(=O)(=O)c3ccccc32)c(C)cc1O,inactive,inactive,inactive,30.6 µM (active) and 17.2 µM (active),inactive,–,inactive,inactive,inactive,inactive
CCN(CC)C(=O)Nc1ccc(OCC(O)CNC(C)(C)C)c(C(C)=O)c1 (stereo not given),inactive,inactive,inactive,inactive,inactive,–,inactive,inactive,–,inactive
Cc1ccnc2c1NC(=O)c1cccnc1N2C1CC1,inactive,inactive,inactive,inactive,inactive,–,inactive,inactive,inactive,inactive
"Cc1c2oc3c(C)ccc(C(=O)N[C@@H]4C(=O)N[C@H](C(C)C)C(=O)N5CCC[C@H]5C(=O)N(C)CC(=O)N(C)[C@@H](C(C)C)C(=O)O[C@@H]4C)c3nc-2c(C(=O)N[C@@H]2C(=O)N[C@H](C(C)C)C(=O)N3CCC[C@H]3C(=O)N(C)CC(=O)N(C)[C@@H](C(C)C)C(=O)O[C@@H]2C)c(N)c1=O (I: T[dV]P[Sar][NMeV] / II: T[dV]P[Sar][NMeV]; ester I:1-I:C, II:1-II:C; linker I:N-II:N via Actinocin(9to1))",5.3 nM (active) and 2.7 nM (active),inactive,inactive,16.8 nM (active) and 23.7 µM (active),inactive,–,inactive,inactive,inactive,–
CC1=CC(=O)c2ccccc2C1=O,38600 nM (active),inactive,24.3 µM (active),inactive,inactive and 54.5 µM (active),–,inactive,inactive,inactive,inactive
CC(C(O)c1ccc(O)cc1)N1CCC(Cc2ccccc2)CC1 (stereo not given),inactive,inactive,inactive,inactive,inactive,–,inactive,inactive,inactive,inactive
O=Cc1ccc(Cl)cc1,inactive,inactive,inactive,inactive,inactive,–,inactive,inactive,–,–
O=C(O)c1cn(-c2ccc(F)cc2)c2cc(N3CCNCC3)c(F)cc2c1=O,inactive,inactive,inactive,inactive,inactive,–,inactive,inactive,–,inactive
NCCO,inactive,inactive,inactive,inactive,inactive,–,inactive,inactive,inactive,inactive
CC1=C(C=O)C(C)(C)CC=C1,inactive,inactive,inactive,inactive,inactive,–,inactive,inactive,–,inactive
CCCCOCCOC(=O)c1ccccc1C(=O)OCCOCCCC,inactive,inactive,inactive,inactive,inactive,–,inactive,inactive,inactive,inactive
